# How the values were obtained:
# Experiment in all cases: SPOT peptide array binding signal intensity (averaged, normalized) (arbitrary units (background-subtracted, floor 0; scale differs between SH3 domains)); higher = stronger binding of the SH3 domain to the peptide
# AgAbp1 = biological target: AgAbp1
# In short: (§1)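 Peptides were synthetic 15-mers on cellulose membranes, with every cysteine replaced by serine. They were incubated overnight at 4°C with GST-SH3 domains from four yeast species at 10 μg/ml in TBS-based blocking buffer. Binding signal, the replicate-averaged normalized and background-subtracted spot intensity, is in arbitrary units that differ between domains.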
# AgBbc1 = biological target: AgBbc1
# In short: as §1
# AgBem1-D1 = biological target: AgBem1-D1
# In short: as §1
# AgBzz1-D1 = biological target: AgBzz1-D1
# In short: as §1
# AgBzz1-D2 = biological target: AgBzz1-D2
# In short: as §1
# AgCyk3 = biological target: AgCyk3
# In short: as §1
# AgFus1 = biological target: AgFus1
# In short: as §1
# AgHof1 = biological target: AgHof1
# In short: as §1
# AgHse1 = biological target: AgHse1
# In short: as §1
# AgLsb1 = biological target: AgLsb1
# In short: as §1
# AgLsb4 = biological target: AgLsb4
# In short: as §1
# AgMyo5 = biological target: AgMyo5
# In short: as §1
# AgNbp2 = biological target: AgNbp2
# In short: as §1
# AgRvs167 = biological target: AgRvs167
# In short: as §1
# AgSho1 = biological target: AgSho1
# In short: as §1
# AgSla1-D1-D2 = biological target: AgSla1-D1-D2
# In short: as §1
# AgSla1-D3 = biological target: AgSla1-D3
# In short: as §1
# CaAbp1-D1 = biological target: CaAbp1-D1
# In short: as §1
# CaAbp1-D2 = biological target: CaAbp1-D2
# In short: as §1
# CaBbc1 = biological target: CaBbc1
# In short: as §1
# CaBem1-D1 = biological target: CaBem1-D1
# In short: as §1
# CaBzz1-D1 = biological target: CaBzz1-D1
# In short: as §1
# CaBzz1-D2 = biological target: CaBzz1-D2
# In short: as §1
# CaCyk3 = biological target: CaCyk3
# In short: as §1
# CaFus1 = biological target: CaFus1
# In short: as §1
# CaHof1 = biological target: CaHof1
# In short: as §1
# CaHse1 = biological target: CaHse1
# In short: as §1
# CaLsb1 = biological target: CaLsb1
# In short: as §1
# CaLsb4 = biological target: CaLsb4
# In short: as §1
# CaMyo5 = biological target: CaMyo5
# In short: as §1
# CaNbp2 = biological target: CaNbp2
# In short: as §1
# CaRvs167 = biological target: CaRvs167
# In short: as §1
# CaRvs167-3 = biological target: CaRvs167-3
# In short: as §1
# CaSho1 = biological target: CaSho1
# In short: as §1
# CaSla1-D1-D2 = biological target: CaSla1-D1-D2
# In short: as §1
# CaSla1-D3 = biological target: CaSla1-D3
# In short: as §1
# ScAbp1 = biological target: ScAbp1
# In short: as §1
# ScBbc1 = biological target: ScBbc1
# In short: as §1
# ScBem1-D1 = biological target: ScBem1-D1
# In short: as §1
# ScBzz1-D1 = biological target: ScBzz1-D1
# In short: as §1
# ScBzz1-D2 = biological target: ScBzz1-D2
# In short: as §1
# ScCyk3 = biological target: ScCyk3
# In short: as §1
# ScFus1 = biological target: ScFus1
# In short: as §1
# ScHof1 = biological target: ScHof1
# In short: as §1
# ScHse1 = biological target: ScHse1
# In short: as §1
# ScLsb1 = biological target: ScLsb1
# In short: as §1
# ScLsb2 = biological target: ScLsb2
# In short: as §1
# ScLsb3 = biological target: ScLsb3
# In short: as §1
# ScLsb4 = biological target: ScLsb4
# In short: as §1
# ScMyo3 = biological target: ScMyo3
# In short: as §1
# ScMyo5 = biological target: ScMyo5
# In short: as §1
# ScNbp2 = biological target: ScNbp2
# In short: as §1
# ScPex13 = biological target: ScPex13
# In short: as §1
# ScRvs167 = biological target: ScRvs167
# In short: as §1
# ScSho1 = biological target: ScSho1
# In short: as §1
# ScSla1-D1-D2 = biological target: ScSla1-D1-D2
# In short: as §1
# ScSla1-D3 = biological target: ScSla1-D3
# In short: as §1
# SpAbp1-D1 = biological target: SpAbp1-D1
# In short: as §1
# SpBbc1 = biological target: SpBbc1
# In short: as §1
# SpBzz1-D1 = biological target: SpBzz1-D1
# In short: as §1
# SpBzz1-D2 = biological target: SpBzz1-D2
# In short: as §1
# SpCyk3 = biological target: SpCyk3
# In short: as §1
# SpHof1 = biological target: SpHof1
# In short: as §1
# SpHof1-2 = biological target: SpHof1-2
# In short: as §1
# SpHof1-3 = biological target: SpHof1-3
# In short: as §1
# SpHse1 = biological target: SpHse1
# In short: as §1
# SpLsb1 = biological target: SpLsb1
# In short: as §1
# SpLsb4 = biological target: SpLsb4
# In short: as §1
# SpMyo1 = biological target: SpMyo1
# In short: as §1
# SpNbp2 = biological target: SpNbp2
# In short: as §1
# SpPex13 = biological target: SpPex13
# In short: as §1
# SpRvs167 = biological target: SpRvs167
# In short: as §1
# SpSla1-D1-D2 = biological target: SpSla1-D1-D2
# In short: as §1
# SpSla1-D3 = biological target: SpSla1-D3
# In short: as §1
binder,measurement,setting,value
PPLPRAPPVPPATFE,SPOT peptide array binding signal intensity,AgAbp1,16
same,SPOT peptide array binding signal intensity,AgBbc1,0.5
same,SPOT peptide array binding signal intensity,AgBem1-D1,40.5
same,SPOT peptide array binding signal intensity,AgBzz1-D1,18
same,SPOT peptide array binding signal intensity,AgBzz1-D2,≤ 0
same,SPOT peptide array binding signal intensity,AgCyk3,0.5
same,SPOT peptide array binding signal intensity,AgFus1,≤ 0
same,SPOT peptide array binding signal intensity,AgHof1,43.2
same,SPOT peptide array binding signal intensity,AgHse1,15
same,SPOT peptide array binding signal intensity,AgLsb1,17.2
same,SPOT peptide array binding signal intensity,AgLsb4,≤ 0
same,SPOT peptide array binding signal intensity,AgMyo5,434
same,SPOT peptide array binding signal intensity,AgNbp2,107
same,SPOT peptide array binding signal intensity,AgRvs167,≤ 0
same,SPOT peptide array binding signal intensity,AgSho1,6
same,SPOT peptide array binding signal intensity,AgSla1-D1-D2,5
same,SPOT peptide array binding signal intensity,AgSla1-D3,≤ 0
same,SPOT peptide array binding signal intensity,CaAbp1-D1,21.5
same,SPOT peptide array binding signal intensity,CaAbp1-D2,20
same,SPOT peptide array binding signal intensity,CaBbc1,79.2
same,SPOT peptide array binding signal intensity,CaBem1-D1,23
same,SPOT peptide array binding signal intensity,CaBzz1-D1,243
same,SPOT peptide array binding signal intensity,CaBzz1-D2,39.5
same,SPOT peptide array binding signal intensity,CaCyk3,1.5
same,SPOT peptide array binding signal intensity,CaFus1,47
same,SPOT peptide array binding signal intensity,CaHof1,1.5
same,SPOT peptide array binding signal intensity,CaHse1,≤ 0
same,SPOT peptide array binding signal intensity,CaLsb1,≤ 0
same,SPOT peptide array binding signal intensity,CaLsb4,≤ 0
same,SPOT peptide array binding signal intensity,CaMyo5,104
same,SPOT peptide array binding signal intensity,CaNbp2,1100
same,SPOT peptide array binding signal intensity,CaRvs167,≤ 0
same,SPOT peptide array binding signal intensity,CaRvs167-3,≤ 0
same,SPOT peptide array binding signal intensity,CaSho1,14
same,SPOT peptide array binding signal intensity,CaSla1-D1-D2,2
same,SPOT peptide array binding signal intensity,CaSla1-D3,1
same,SPOT peptide array binding signal intensity,ScAbp1,4.5
same,SPOT peptide array binding signal intensity,ScBbc1,≤ 0
same,SPOT peptide array binding signal intensity,ScBem1-D1,≤ 0
same,SPOT peptide array binding signal intensity,ScBzz1-D1,4.5
same,SPOT peptide array binding signal intensity,ScBzz1-D2,≤ 0
same,SPOT peptide array binding signal intensity,ScCyk3,≤ 0
same,SPOT peptide array binding signal intensity,ScFus1,11
same,SPOT peptide array binding signal intensity,ScHof1,241
same,SPOT peptide array binding signal intensity,ScHse1,≤ 0
same,SPOT peptide array binding signal intensity,ScLsb1,1
same,SPOT peptide array binding signal intensity,ScLsb2,11
same,SPOT peptide array binding signal intensity,ScLsb3,84
same,SPOT peptide array binding signal intensity,ScLsb4,≤ 0
same,SPOT peptide array binding signal intensity,ScMyo3,1100
same,SPOT peptide array binding signal intensity,ScMyo5,463
same,SPOT peptide array binding signal intensity,ScNbp2,200
same,SPOT peptide array binding signal intensity,ScPex13,95
same,SPOT peptide array binding signal intensity,ScRvs167,33.5
same,SPOT peptide array binding signal intensity,ScSho1,81
same,SPOT peptide array binding signal intensity,ScSla1-D1-D2,≤ 0
same,SPOT peptide array binding signal intensity,ScSla1-D3,≤ 0
same,SPOT peptide array binding signal intensity,SpAbp1-D1,7
same,SPOT peptide array binding signal intensity,SpBbc1,1
same,SPOT peptide array binding signal intensity,SpBzz1-D1,566
same,SPOT peptide array binding signal intensity,SpBzz1-D2,23.2
same,SPOT peptide array binding signal intensity,SpCyk3,≤ 0
same,SPOT peptide array binding signal intensity,SpHof1,1
same,SPOT peptide array binding signal intensity,SpHof1-2,707
same,SPOT peptide array binding signal intensity,SpHof1-3,125
same,SPOT peptide array binding signal intensity,SpHse1,30.8
same,SPOT peptide array binding signal intensity,SpLsb1,1.75
same,SPOT peptide array binding signal intensity,SpLsb4,≤ 0
same,SPOT peptide array binding signal intensity,SpMyo1,422
same,SPOT peptide array binding signal intensity,SpNbp2,17
same,SPOT peptide array binding signal intensity,SpPex13,≤ 0
same,SPOT peptide array binding signal intensity,SpRvs167,88
same,SPOT peptide array binding signal intensity,SpSla1-D1-D2,3
same,SPOT peptide array binding signal intensity,SpSla1-D3,≤ 0
